# Experimental data: PubChem BioAssay (NCATS)
# Values joined by “and” are separate entries in the source; they are usually repeats but may differ in a detail not shown here. Identical values can stand only once. Inconclusive results are not listed. A call without a number means that no potency is given here. Where a structure was tested more than once in an assay, its records may differ in their call. Active and inactive are the calls of the source. Unless noted, the call rests on the fitted dose curve; in most records, active means well fitted curve in the direction sought with a large enough effect; inconclusive means small, poorly fitted or top-dose-only effect, or another doubt; inactive means no such curve, though single readings can be large; an effect the other way counts as inactive or inconclusive.
# Legend:
# [1] = qHTS assay for small molecule agonists of the antioxidant response element (ARE) signaling pathway measured by Nrf2-dependant transcriptional activity (AID 720636; active means well fitted curve in the direction sought with a large enough effect in the repeat runs; an effect the other way counts as inactive or inconclusive;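 further: HepG2 cells with an ARE-driven luciferase reporter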)
# Outline: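 First, ARE-luc HepG2 cells attached for 6 hr at 37 C in 1% dialyzed FBS medium. Next, compound or DMSO was added and incubated 16 hr. Finally, ONE-Glo reagent was added and luminescence measured after 30 min.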
# [2] = qHTS assay for small molecule agonists of the antioxidant response element (ARE) signaling pathway measured by Nrf2-dependant transcriptional activity - cell viability counter screen (AID 720653; active means well fitted curve in the direction sought with a large enough effect in the repeat runs; an effect the other way counts as inactive or inconclusive); settings: ARE-bla HepG2 viability, CellTiter-Glo ATP luminescence, 16 h; max response: stronger effect = lower value
# Outline: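 ARE-bla HepG2 cells treated with compounds for 16 h at 37C; this counter screen measures viability as intracellular ATP by CellTiter-Glo luminescence after 30 min at room temperature.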
# [3] = qHTS Assay for Identifying Gametocytocidal Compounds (AID 743244); further: potency means the concentration at half of the fitted maximal effect;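 on max response: actives lower the fluorescent signal which means gametocytes are killed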; settings: P. falciparum 3D7 stage III-V gametocytes, alamarBlue, 72 h; max response: stronger effect = lower value
# Outline: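 P. falciparum 3D7 stage III–V gametocytes (20,000 cells/well) were exposed to compounds for 72 h at 37 °C, 5% CO2. AlamarBlue was then added for 24 h; decreased resorufin fluorescence (Ex 525/Em 598 nm) indicated loss of viability.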
# [4] = qHTS assay for cell viability of HEK293 cells (AID 743288); settings: ATP luminescence (CellTiter-Glo), 18 h, stronger effect = lower value; further: nearly all actives have a fitted effect of over 50% in size
# Outline: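 ATP luminescence (CellTiter-Glo) reports metabolically competent cell number after parental HEK293 cells, 2,000/well, were treated with DMSO-dissolved compounds for 18 h at 37 C; reagent incubation 30 min, room temperature.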
# [5] = qHTS assay for cell viability of the p53RE-bla HCT-116 cell line (AID 743292); further: nearly all actives have a fitted effect of over 55% in size
# Outline: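 Quantitative high-throughput format: compounds in DMSO were pinned onto p53RE-bla HCT-116 cells (4,000/well) and incubated 16 h at 37 C. Total intracellular ATP, read by CellTiter-Glo luminescence, reflects viable cell number.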
# [6] = biological target: T1, Hexokinase-4 (Homo sapiens) + Glucokinase regulatory protein (Homo sapiens) (UniProt P35557+Q14397); assay: qHTS assay for inhibitors of recombinant human GCK-GKRP interaction: ADP-Glo assay (AID 743206)
# T1 sequence (P35557 whole entry, looked up): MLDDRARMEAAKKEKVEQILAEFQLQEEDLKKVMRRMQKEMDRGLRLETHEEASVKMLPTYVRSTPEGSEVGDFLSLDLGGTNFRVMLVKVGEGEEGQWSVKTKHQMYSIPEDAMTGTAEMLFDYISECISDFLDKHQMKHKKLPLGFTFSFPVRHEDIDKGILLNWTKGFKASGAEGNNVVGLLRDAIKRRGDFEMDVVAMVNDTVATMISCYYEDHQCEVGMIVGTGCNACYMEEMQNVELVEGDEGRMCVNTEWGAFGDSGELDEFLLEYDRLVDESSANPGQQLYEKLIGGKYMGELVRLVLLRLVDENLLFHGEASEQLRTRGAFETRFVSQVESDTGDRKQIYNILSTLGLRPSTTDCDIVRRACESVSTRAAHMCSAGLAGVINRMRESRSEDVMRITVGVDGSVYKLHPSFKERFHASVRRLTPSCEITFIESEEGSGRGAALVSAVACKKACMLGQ
# T1 sequence (Q14397 whole entry, looked up): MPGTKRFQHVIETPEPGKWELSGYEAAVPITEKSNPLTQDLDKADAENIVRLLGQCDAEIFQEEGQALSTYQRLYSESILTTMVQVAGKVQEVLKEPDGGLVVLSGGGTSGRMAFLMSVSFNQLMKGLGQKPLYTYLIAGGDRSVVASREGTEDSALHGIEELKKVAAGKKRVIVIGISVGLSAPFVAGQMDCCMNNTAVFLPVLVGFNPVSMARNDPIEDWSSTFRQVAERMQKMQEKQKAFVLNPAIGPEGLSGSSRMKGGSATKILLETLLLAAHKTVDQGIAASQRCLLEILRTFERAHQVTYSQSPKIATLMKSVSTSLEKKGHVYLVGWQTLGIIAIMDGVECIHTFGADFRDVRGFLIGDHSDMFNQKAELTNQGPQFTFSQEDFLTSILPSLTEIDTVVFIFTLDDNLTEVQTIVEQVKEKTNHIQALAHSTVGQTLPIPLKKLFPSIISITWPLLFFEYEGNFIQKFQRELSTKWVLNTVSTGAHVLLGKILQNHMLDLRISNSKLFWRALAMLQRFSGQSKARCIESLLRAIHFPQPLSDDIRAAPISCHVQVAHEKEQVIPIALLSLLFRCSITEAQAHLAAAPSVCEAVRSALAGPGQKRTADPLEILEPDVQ
# Outline: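 Pin-transferred compounds meet a 15 nM GST-GCK/15 nM FLAG-GKRP/2 uM S6P mix (dispense concentrations). ATP is then added to 0.4 mM final with 5 mM glucose, and the reaction runs 60 min at room temperature. ADP is quantified luminescently.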
# [7] = biological target: T1, Hexokinase-4 (Homo sapiens) + Glucokinase regulatory protein (Homo sapiens); assay: qHTS assay for inhibitors of recombinant human GCK-GKRP interaction: HTRF assay (AID 743207)
# Outline: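 HTRF read-out (ex 320 nm; 615/665 nm emission) after 60 min RT equilibration of 5 nM GST-GCK, 5 nM FLAG-GKRP, 2 uM S6P, compound and anti-FLAG/anti-GST detection antibodies; signal normalized between DMSO wells with and without GCK.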
# [8] = qHTS assay for small molecule antagonists of the retinoid-related orphan receptor gamma (ROR-gamma) signaling pathway - cell viability counter screen (AID 720652; active means well fitted curve in the direction sought with a large enough effect in the repeat runs; an effect the other way counts as inactive or inconclusive;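 further: CHO reporter cells with doxycycline-induced ROR-gamma expression; compound exposure lasted 16 hr before ATP read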)
# Outline: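 ATP-based viability readout in the ROR-gamma reporter CHO cells after 16 hr compound exposure under doxycycline induction.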
# [9] = biological target: T1, Hexokinase-4 (Homo sapiens) + Glucokinase regulatory protein (Homo sapiens); assay: qHTS assay for inhibitors of recombinant human GCK-GKRP interaction: Diaphorase-coupled assay (AID 743205)
# Outline: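 Resorufin fluorescence (525/590 nm), read each minute over 30 min, reports GCK activity coupled via G6PDH and diaphorase. Reaction: 10 nM GST-GCK, 10 nM FLAG-GKRP, 5 mM glucose, 0.4 mM ATP, 0.15 mM NADP+, 0.1 mM resazurin.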
# [10] = qHTS profiling for inhibitors of Plasmodium falciparum (3D7) proliferation (AID 743322; call rule not given here;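 further: infected erythrocytes exposed to compound for 72 h before lysis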); settings: P. falciparum 3D7 proliferation; at 28.7 µM (top of the series) unless noted
# Outline: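 Parasite DNA was quantified by SYBR Green I fluorescence (ex 485, em 535 nm) after overnight lysis in saponin/Triton buffer at room temperature. Cultures at 0.3% parasitemia and 2.5% hematocrit were first exposed to compound for 72 h at 37 C; signals were normalised to artemisinin (0.29 uM) and vehicle wells.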
structure (smiles),measurement,setting,value
O=S(=O)(O)NC1CCCCC1,outcome,[1],inactive
same,max response,[2],2.33% (inactive)
same,max response,[3],-6.77% (inactive)
same,max response,[4],-0.923% (inactive)
same,Potency,[5],inactive
CNC(=O)Oc1ccc2c(c1)[C@]1(C)CCN(C)[C@@H]1N2C,outcome,[1],inactive
same,max response,[2],-1.23% (inactive)
same,outcome,[6],inactive
same,outcome,[7],inactive
same,max response,[4],-7.46% (inactive)
same,Potency,[5],inactive
CN(C)CCCN1c2ccccc2CCc2ccccc21,outcome,[1],inactive
same,max response,[2],-13.3% (inactive)
same,Potency,[5],inactive
NC(=O)N/N=C/c1ccc([N+](=O)[O-])o1,Potency,[8],inactive
same,max response,[2],-20.9% (inactive)
same,Potency,[3],35.5 µM (active)
same,max response,[3],4.19% (inactive)
same,max response,[4],-5.04% (inactive) and -17.6% (inactive)
same,Potency,[5],inactive
NC(=O)c1ncn([C@@H]2O[C@H](CO)[C@@H](O)[C@H]2O)n1,outcome,[1],inactive
same,max response,[2],-11.8% (inactive)
same,outcome,[9],inactive
same,outcome,[6],inactive
same,outcome,[7],inactive
same,max response,[3],-2.06% (inactive) and 29.2% (inactive)
same,max response,[4],-7.49% (inactive)
same,Potency,[5],inactive
CC(O)COc1ccccc1 (stereo not drawn),outcome,[1],inactive
same,max response,[2],-6.41% (inactive)
same,max response,[3],8.99% (inactive)
same,max response,[4],1.97% (inactive)
same,Potency,[5],inactive
Cc1cc2nc3c(=O)[nH]c(=O)nc-3n(C[C@H](O)[C@H](O)[C@H](O)CO)c2cc1C,outcome,[1],inactive
same,Potency,[8],inactive
same,max response,[2],0.335% (inactive)
same,max response,[3],33.2% (inactive) and 6.89% (inactive)
same,max response,[4],-6.02% (inactive)
same,Potency,[5],inactive
CCCCC(CC)COC(=O)c1ccccc1O (stereo not drawn),outcome,[1],inactive
same,max response,[2],-10.2% (inactive)
same,max response,[3],10.2% (inactive)
same,max response,[4],-7.63% (inactive)
same,Potency,[5],inactive
O=C1c2c(O)cccc2Cc2cccc(O)c21,outcome,[1],inactive
same,Potency,[8],inactive
same,max response,[2],-0.576% (inactive)
same,max response,[3],12% (inactive)
same,max response,[4],-1.66% (inactive)
same,Potency,[5],inactive
CC12CCC(CC1)C(C)(C)O2,outcome,[1],inactive
same,Potency,[8],inactive
same,max response,[2],3.37% (inactive)
same,max response,[4],4.94% (inactive)
same,Potency,[5],inactive
CN(C)CCCN1c2ccccc2Sc2ccc(Cl)cc21,outcome,[1],inactive
same,outcome,[9],inactive
same,outcome,[6],inactive
same,outcome,[7],inactive
same,max response,[4],-23.7% (inactive)
same,Potency,[5],inactive
CCCCOC(=O)c1ccc(O)cc1,Potency,[8],inactive
same,max response,[2],4.31% (inactive) and -13.4% (inactive)
same,max response,[4],-12.8% (inactive) and -6.18% (inactive)
same,Potency,[5],inactive
CCCCCCCCCCCCOS(=O)(=O)O,outcome,[1],inactive
same,Potency,[8],inactive
same,max response,[2],-1.36% (inactive) [middle of 4 runs]
same,max response,[3],14.3% (inactive)
same,max response,[4],-2.66% (inactive) [middle of 4 runs]
same,Potency,[5],inactive
Nc1ccc(S(=O)(=O)Nc2nccs2)cc1,outcome,[1],inactive
same,Potency,[8],inactive
same,max response,[2],-8.72% (inactive)
same,max response,[3],3.15% (inactive)
same,max response,[4],-1.59% (inactive)
same,Potency,[5],inactive
O=C1O[C@H]([C@@H](O)CO)C(O)=C1O,outcome,[1],inactive
same,Potency,[8],inactive
same,max response,[2],26.8% (inactive) and 1.51% (inactive)
same,max response,[4],-2.8% (inactive) and 5.16% (inactive)
same,Potency,[5],inactive
O=C1NS(=O)(=O)c2ccccc21,outcome,[1],inactive
same,max response,[2],-2.82% (inactive)
same,max response,[4],0.942% (inactive)
same,Potency,[5],inactive
CC(O)CN(CCN(CC(C)O)CC(C)O)CC(C)O (stereo not drawn),outcome,[1],inactive
same,max response,[2],-0.296% (inactive)
same,max response,[3],3.97% (inactive)
same,max response,[4],-9.37% (inactive)
same,Potency,[5],inactive
[Cl][In]([Cl])[Cl],Potency,[8],inactive
same,max response,[2],5.32% (inactive)
same,max response,[3],-7.04% (inactive) and -5.36% (inactive)
same,max response,[4],7.88% (inactive)
same,Potency,[5],inactive
CC1(C)[C@@H]2CC[C@@]1(C)C(=O)C2,outcome,[1],inactive
same,Potency,[8],inactive
same,max response,[2],-10.3% (inactive)
same,max response,[3],-6.95% (inactive)
same,max response,[4],-3.96% (inactive)
same,Potency,[5],inactive
CCCc1c(OCCCCc2nn[nH]n2)ccc(C(C)=O)c1O,outcome,[1],inactive
same,max response,[2],2.63% (inactive)
same,max response,[3],-10.5% (inactive)
same,max response,[4],-7.07% (inactive)
same,Potency,[5],inactive
Oc1cccc(O)c1,outcome,[1],inactive
same,max response,[2],0.509% (inactive)
same,max response,[4],11.8% (inactive)
same,Potency,[5],inactive
NCCNCCNCCNCCN,outcome,[1],inactive
same,Potency,[8],inactive
same,max response,[2],-13.9% (inactive) and 10.9% (inactive)
same,max response,[3],-2.7% (inactive)
same,max response,[4],-15.2% (inactive) and 3.69% (inactive)
same,Potency,[5],inactive
Cc1cccc(Nc2cc(Cl)nc(SCC(=O)O)n2)c1C,outcome,[1],inactive
same,max response,[2],-4.18% (inactive)
same,max response,[3],-1.09% (inactive)
same,max response,[4],-9.34% (inactive)
same,Potency,[5],inactive
COc1ccccc1O,outcome,[1],inactive
same,Potency,[8],inactive
same,max response,[2],0.99% (inactive) and -1.64% (inactive) and 4.12% (inactive)
same,max response,[3],-0.65% (inactive)
same,max response,[4],2.42% (inactive) and 2.72% (inactive) and -4.36% (inactive)
same,Potency,[5],inactive
CN(C)CCOC(C)(c1ccccc1)c1ccccn1 (stereo not drawn),outcome,[1],inactive
same,max response,[2],-11.9% (inactive)
same,outcome,[9],inactive
same,outcome,[6],inactive
same,outcome,[7],inactive
same,max response,[4],-4.19% (inactive)
same,Potency,[5],inactive
COC(=O)C1=C(C)NC(C)=C(C(=O)OC)C1c1ccccc1[N+](=O)[O-],max response,[2],-20.5% (inactive)
same,outcome,[9],inactive
same,outcome,[6],inactive
same,outcome,[7],inactive
CCOC(=O)c1ccc(O)cc1,max response,[2],-0.862% (inactive)
same,max response,[4],-3.62% (inactive)
same,Potency,[5],inactive
CC1=C(/C=C/C(C)=C/C=C/C(C)=C/C(=O)O)C(C)(C)CCC1,max response,[2],-2.09% (inactive) and 3.64% (inactive)
same,max response,[4],-2.27% (inactive) and -2.67% (inactive)
same,Potency,[5],inactive
CN(C)CCC=C1c2ccccc2CCc2ccccc21,max response,[4],-2.39% (inactive) and -37.1% (inactive)
same,Potency,[5],inactive
CN(C)CC[C@@H](c1ccc(Cl)cc1)c1ccccn1,remaining parasite growth % (stronger effect = lower value),[10],85.4%
